Laboratory results from PubChem BioAssay.
Values joined by “and” are separate entries in the source; they are usually repeats but may differ in a detail not shown here. Equal values may be shown once. Active and inactive are the calls of the source.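 The calls were made as follows, unless noted: active = inhibition at or above 50% relative to wild type and mutant plate controls; inactive = inhibition below 50%.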

Key:
[1] = inhibitors of TNFa-induced NFkB p65 translocation, primary screen, imaging, HUVEC, MLSMR starter and 10KST1 sets (AID 438;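 active = inhibition above 20% together with a positive visual image hit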;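 also: compound added about 3h40 before a 20 min TNFalpha stimulation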;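 as to inhibition: signal is the nuclear over cytoplasmic p65 intensity ratio per well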); details: HUVEC TNFa-induced p65 nuclear translocation; cell count: measured here: nuclei count (cytotoxicity indicator), at 2.08 µM; inhibition: at 2 µM, stronger effect = higher value, 0% TNFa-plus-vehicle, 100% no-TNFa wells
[2] = reduction of polyQ htt aggregates in cells – imaging, exon1htt(103Q)mCFP cells, high-content imaging, primary screen (AID 483;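 active = visual image review flags a hit and inhibition of aggregation exceeds 20%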;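 also: compound exposure lasted 3 days before fixation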;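 as to nuclei count: percent of the per-plate median nuclei count of sample wells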); details: exon1htt(103Q)mCFP cell line, aggregate imaging, at 2 µM; inhibition of aggregation: stronger effect = higher value; nuclei count: measured here: cell count, toxicity
[3] = endothelial E-selectin expression blockers – imaging, HUVEC, immunofluorescence, MLSMR starter and 10KST1 sets, primary screen (AID 487;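 active = visually confirmed hit in the image check and inhibition above 20%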;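 as to inhibition: signal is fraction of cell area covered by stained E-selectin grains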;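 as to nuclei count: 100% = median nuclei count of all wells on the same plate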); details: HUVEC TNFalpha-induced E-selectin immunofluorescence imaging, at 2 µM; inhibition: stronger effect = higher value; nuclei count: measured here: cell number, toxicity
[4] = Primary imaging screen for DUSP6 inhibitors that restore phospho-Erk in transfected HeLa cells, chemical complementation (AID 609;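 active = compounds giving at least 50% inhibition in the cell-based MKP-3 phosphatase rescue imaging test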;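 as to inhibition: phospho-Erk level distribution per well compared with pooled transfected vehicle control wells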); details: HeLa MKP-3 transfected, phospho-Erk imaging KS statistic, at 10 µM, cells stimulated with TPA for 15 min
[5] = molecular target: Dual specificity protein phosphatase 6 (Homo sapiens) (UniProt Q16828); assay: as above; details: HeLa MKP-3 transfected, phospho-Erk imaging KS statistic; at 10 µM; stronger effect = higher value; cells stimulated with TPA for 15 min
Sequence of Dual specificity protein phosphatase 6 (Homo sapiens) (Q16828 whole entry, looked up): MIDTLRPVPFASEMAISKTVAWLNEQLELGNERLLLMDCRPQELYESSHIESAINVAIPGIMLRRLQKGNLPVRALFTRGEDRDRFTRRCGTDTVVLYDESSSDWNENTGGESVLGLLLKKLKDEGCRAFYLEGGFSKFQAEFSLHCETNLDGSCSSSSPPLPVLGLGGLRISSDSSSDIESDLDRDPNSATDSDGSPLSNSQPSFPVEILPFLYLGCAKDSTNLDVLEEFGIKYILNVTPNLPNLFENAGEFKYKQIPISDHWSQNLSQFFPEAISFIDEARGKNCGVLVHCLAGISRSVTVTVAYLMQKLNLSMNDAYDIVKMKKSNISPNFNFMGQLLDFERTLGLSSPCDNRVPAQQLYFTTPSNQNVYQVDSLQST

[6] = molecular target: Voltage-gated potassium channel subunit beta-2 (Rattus norvegicus) (UniProt P62483); assay: inhibitors of rat Kvbeta2 reductase activity – biochemical, NADPH fluorescence, primary screen (AID 622;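 active = fluorescence slope higher than the sample average by over 3 SD, cut at about -0.22 in these data, passing the limit was not always enough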;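 also: slope of raw intensity against log time taken from 70 to 1610 s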); details: recombinant KvBeta, 4-cyanobenzaldehyde reduction, at 10 µM, stronger effect = higher value
Sequence of Voltage-gated potassium channel subunit beta-2 (Rattus norvegicus) (P62483 whole entry, looked up): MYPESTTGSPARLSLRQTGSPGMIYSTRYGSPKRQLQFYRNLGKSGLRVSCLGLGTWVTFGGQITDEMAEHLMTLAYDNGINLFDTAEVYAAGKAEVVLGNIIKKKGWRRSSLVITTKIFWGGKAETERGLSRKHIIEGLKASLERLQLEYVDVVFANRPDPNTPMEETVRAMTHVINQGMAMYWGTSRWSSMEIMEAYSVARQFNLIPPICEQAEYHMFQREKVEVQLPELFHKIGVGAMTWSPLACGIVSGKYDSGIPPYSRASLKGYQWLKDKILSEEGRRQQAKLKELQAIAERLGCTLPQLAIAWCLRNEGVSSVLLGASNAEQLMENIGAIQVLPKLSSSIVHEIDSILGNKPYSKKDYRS

[7] = molecular target: Voltage-gated potassium channel subunit beta-2 (Rattus norvegicus) (UniProt P62483); assay: enhancers of rat Kvbeta2 NADPH turnover – biochemical, NADPH fluorescence, primary screen (AID 623;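 active = NADPH fluorescence slope more negative than the mean of all samples by about 3 SD, 99.7% confidence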;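 also: fluorescence intensity change per second fitted from 20 to 320 s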); details: Recombinant KvBeta, NADPH fluorescence decrease slope, 10 min; at 10 µM; stronger effect = lower value
[8] = molecular target: Alpha-2C adrenergic receptor (Homo sapiens) (UniProt P18825); assay: compounds altering alpha2C-coupled GIRK flux – cell-based, HEK293 alpha2C/GIRK1/2, thallium flux, primary screen (AID 624;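 active = fluorescence slope after compound addition differing from the mean of all screened samples at 99.7% confidence, in either direction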;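 also: slope of fluorescence ratio to pre-addition baseline per second over 15 to 24 s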); details: thallium flux BTC fluorescence, at 10 µM, actives lie on both sides
Sequence of Alpha-2C adrenergic receptor (Homo sapiens) (P18825 whole entry, looked up): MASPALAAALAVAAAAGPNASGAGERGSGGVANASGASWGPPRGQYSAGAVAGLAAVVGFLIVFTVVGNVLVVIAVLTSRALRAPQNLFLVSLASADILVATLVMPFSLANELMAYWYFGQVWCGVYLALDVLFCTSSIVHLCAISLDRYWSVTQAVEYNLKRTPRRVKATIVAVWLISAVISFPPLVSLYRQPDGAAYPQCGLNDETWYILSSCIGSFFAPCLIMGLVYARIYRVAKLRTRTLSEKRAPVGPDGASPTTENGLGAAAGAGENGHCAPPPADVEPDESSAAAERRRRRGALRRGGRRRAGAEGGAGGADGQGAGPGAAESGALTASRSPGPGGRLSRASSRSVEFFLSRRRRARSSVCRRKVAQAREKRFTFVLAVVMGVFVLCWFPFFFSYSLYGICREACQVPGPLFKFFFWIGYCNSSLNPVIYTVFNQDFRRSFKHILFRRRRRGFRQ

[9] = inhibitors of larval lipid processing in zebrafish, primary screen, whole organism, PED6 fluorescence, gall bladder and intestine (AID 686;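 active = a full or partial loss of lipid-probe fluorescence in the fish gall bladder, intestine or both, judged by eye; inactive = no fluorescence loss, or compound toxic to the fish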;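 also: larvae 5 to 7 days old with five fish per well; signal comes from phospholipase A2 cleavage of quenched PED6 carried via bile; overnight exposure to compound and PED6 before scoring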); details: Zebrafish larvae PED6 lipid processing, fluorescence scoring; screened at 20 µM (by protocol)
[10] = loss of swimming-algae plug formation – whole organism, Chlamydomonas reinhardtii, WT vs cilia-less mutant, absorbance, 96-well, primary screen (AID 463189); details: Chlamydomonas reinhardtii gravitaxis, OD600 absorbance, 2 days; at 10 µM; stronger effect = higher value;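 also: 0% = wild type cc124 cells in DMSO and 100% = ciliumless bld1 mutant cells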
[11] = blockers of RIG-like receptor reporter activation – cell-based, Sendai virus stimulus, luciferase, 10K MLSCN set, TLR/RLR signaling modifier project, primary screen (AID 602276;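 active = inhibition at or above 50% at 10 µM; inactive = inhibition below 50%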;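 also: firefly luciferase from ISG56 promoter only with Renilla not read in this screen; 0% = Sendai virus plus DMSO and 100% = medium plus DMSO without virus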); details: HEK293 RL24 IRF3 luciferase reporter, at 10 µM, stronger effect = higher value
[12] = TLR3 IRF3 reporter activation blockers – cell-based, poly I:C stimulus, luciferase, 10K MLSCN set, primary screen (AID 602277;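 active = inhibition of the reporter signal at or above 50%; inactive = inhibition below 50%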); details: HEK293-TLR3 RL24 IRF3 luciferase reporter, at 10 µM, stronger effect = higher value
[13] = measured here: cell density z-score
[14] = measured here: nuclear c-Myc green intensity z-score
[15] = measured here: nuclear pErk red intensity z-score, stronger effect = higher value

SMILES | cell count [1] | inhibition [1] | inhibition of aggregation [2] | nuclei count [2] | inhibition [3] | nuclei count [3] | z-score [4, 13] | z-score [4, 14] | z-score [4, 15] | inhibition [5] | fluorescence slope [6] | NADPH fluorescence slope [7] | slope [8] | outcome [9] | inhibition [10] | inhibition [11] | inhibition [12]
CCCC(=O)Nc1ncnc2c1ncn2[C@@H]1O[C@@H]2COP(=O)(O)O[C@H]2[C@H]1OC(=O)CCC | 447 | 15.4% (inactive) | 14.3% (inactive) | 96.1% | -67.8% (inactive) | 127% | 0.217 | 0.395 | 0.177 | 21.2% (inactive) | -0.511 (inactive) | -7.6e-06 (inactive) | 0.00504 (inactive) | inactive | 29.3% (inactive) | 18.6% (inactive) | 40.7% (inactive)
COC(=O)[C@@H](N)Cc1ccc(O)cc1 | 550 | -6.9% (inactive) | 4.1% (inactive) | 91.1% | -9.7% (inactive) | 107% | -0.0639 | 0.189 | 0.26 | 11.3% (inactive) | -0.496 (inactive) | -7.7e-05 (inactive) | 0.00529 (inactive) | inactive | 15.2% (inactive) | 15.4% (inactive) | 27.7% (inactive)
N=c1ncn(CC(O)CN2CCOCC2)c2nc(N3CCOCC3)[nH]c12 (configuration not stated) | 536 | -23.6% (inactive) | 20.3% (inactive) | 88.8% | -90.1% (inactive) | 124% | 0.636 | -1.17 | 0.315 | 17.3% (inactive) | -0.517 (inactive) | -2.5e-05 (inactive) | 0.00808 (inactive) | inactive | 17.5% (inactive) | -19.8% (inactive) | -9.49% (inactive)
CC(C)[N+](C)(CCOC(=O)C1c2ccccc2Oc2ccccc21)C(C)C | 683 | -4.8% (inactive) | -28.8% (inactive) | 115% | -133% (inactive) | 138% | -0.466 | -0.573 | 0.578 | -2.46% (inactive) | -0.487 (inactive) | 2.5e-06 (inactive) | 0.00524 (inactive) | inactive | 0.683% (inactive) and 0.468% (inactive) | 20.3% (inactive) | 39.4% (inactive)
CC(CN1c2ccccc2Sc2ccccc21)N(C)C (configuration not stated) | 546 | 2.6% (inactive) | 6.8% (inactive) | 100% | -48.8% (inactive) | 109% | 2 | -0.736 | 0.272 | -0.828% (inactive) | -0.478 (inactive) | -1.7e-05 (inactive) | 0.0061 (inactive) | inactive | 91.5% (active) and 139% (active) | 5.11% (inactive) | 31% (inactive)
CN=c1sc2ccccc2n1CC(O)COCc1ccco1 (configuration not stated) | 575 | 0.4% (inactive) | 6.5% (inactive) | 98.5% | -71.1% (inactive) | 138% | 0.277 | 0.426 | 0.235 | 1.04% (inactive) | -0.302 (inactive) | -1.1e-05 (inactive) | 0.00567 (inactive) | inactive | 7.79% (inactive) | 12.5% (inactive) | 29.1% (inactive)
